Most compounds without a hit are left out; they make up all but 3.5% or so of the library.
Mtb UGM inh – Mtb UDP-galactopyranose mutase inhibition | hit rate 0.06% among 320,000 | P9WIQ1 | inhibition, % at 10 µM | purified UGM, fluorescence polarization probe displacement; in the data active means inhibition above about 10%, passing the limit was not always enough
FadD28 binding – inhibitors of Mycobacterium tuberculosis FadD28 bisubstrate binding | inhibition, % at 12.5 µM | FadD28 bisubstrate probe binding, fluorescence polarization | AID 588549 | hit rate 0.22% among 360,000; in the data active means inhibition above about 8.5%, passing the limit was not always enough
FBA Mtb inh – Mtb fructose-bisphosphate aldolase inhibition; AID 588726; inhibition, % at 1 µM; hit rate 2.3% among 360,000; purified M. tuberculosis FBA, fluorescence read-out; P9WQA3
Target sequence (P9WQA3 whole entry, looked up): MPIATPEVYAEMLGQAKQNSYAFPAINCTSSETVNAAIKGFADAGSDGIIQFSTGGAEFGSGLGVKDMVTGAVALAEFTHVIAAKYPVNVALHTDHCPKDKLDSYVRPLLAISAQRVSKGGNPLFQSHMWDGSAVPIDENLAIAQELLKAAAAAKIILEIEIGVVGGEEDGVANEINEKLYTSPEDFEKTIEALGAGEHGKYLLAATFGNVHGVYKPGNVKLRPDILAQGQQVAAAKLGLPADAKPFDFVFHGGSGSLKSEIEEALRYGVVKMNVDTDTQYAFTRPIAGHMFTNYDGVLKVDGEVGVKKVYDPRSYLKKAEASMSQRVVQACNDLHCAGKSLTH
Mtb hypoxia rep – Mtb hypoxia fluorescent reporter inhibition | M. tuberculosis hypoxia-regulated fluorescent reporter, fluorescence | fluorescence inhibition, % (test concentration not listed) | hit rate 0.1% among 300,000 | AID 1159583; in the data active means fluorescence inhibition mostly above about 23%, no sharp cut-off; inactive means mostly below about 17%
Rv3671c protease – inhibits the M. tuberculosis serine protease Rv3671c; P9WHR9; inhibition, % at 5.96 µM; hit rate 0.048% among 320,000; AID 2606; in the data active means inhibition above about 38%;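 further: extracellular domain of Rv3671c used as enzyme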
GDH-TPI counter-1 – counter-screen for M. tuberculosis FBA inhibitors: GDH-TPI coupled enzymes; GDH-TPI coupled enzyme counterscreen, NADH absorbance; inhibition, % at 4.8 µM; hit rate 1.2% among 360,000; AID 588335; in the data active means inhibition above about 30%
Mtb FBA inh conf – confirmation of M. tuberculosis fructose-bisphosphate aldolase inhibitors; shares compounds with FBA Mtb inh; purified M. tuberculosis FBA, fluorescence read-out; inhibition, % at 1 µM; hit rate 78% among 5,600
GDH-TPI counter-2 – inhibits GDH-TPI coupling enzymes, flagging Mtb FBA hits; shares compounds with FBA Mtb inh; inhibition, % at 1 µM; hit rate 81% among 5,600; GDH-TPI coupled enzyme counterscreen, fluorescence; AID 652141; in the data active means inhibition above about 10%
Numbers stand for hits; 0 = inactive; - = not tested or not shown; + = active, no number. Unless noted, no stated cut-off is given here; in the data, active means inhibition above about 27%; inactive means the rest.

SMILES | Mtb UGM inh | FadD28 binding | FBA Mtb inh | Mtb hypoxia rep | Rv3671c protease | GDH-TPI counter-1 | Mtb FBA inh conf | GDH-TPI counter-2
COC(=O)c1cc(C#N)c(N2CCN(C)CC2)nc1C | 0 | 0 | 0 | 0 | 0 | 0 | - | -
CCN1CCCC1CNC(=O)c1cc2c(OC)cccc2[nH]1 (centres undefined) | 0 | 0 | 30 | 0 | 0 | 0 | 61 | 34
CCOC(=O)c1sc(N(C)C)nc1-c1ccccc1 | 0 | 0 | 39.0 | - | 0 | 0 | 135.9 | 97.0
COc1cc2c(cc1O)C[C@H]1NCCc3cc4c(c-2c31)OCO4 | 0 | 0 | 30 | - | 0 | 0 | 108 | 89
Nc1ccc(Nc2ccccc2)c(S(=O)(=O)O)c1 | 0 | 81 | 90 | - | 0 | 0 | 84 | 70
CC1(C)Cc2nc(Cl)c(C#N)cc2CO1 | 0 | 0 | 0 | 0 | 0 | 0 | - | -
CC1=CC=CC2=NC(=O)CC(C)(C(=O)O)N12 (centres undefined) | 0 | 0 | 103 | 0 | 0 | 0 | 0 | 14
O=C(Nc1nc(-c2ccccc2)cs1)c1ccc2c(c1)S(=O)(=O)c1ccccc1C2=O | 0 | 0 | 84 | 0 | 0 | 0 | + | 158
COc1ccc(C2Nc3ccccc3C(=O)N2NC(=O)c2ccccc2)cc1OC (centres undefined) | 0 | 0 | 0 | 0 | 0 | 0 | - | -
CC(CCc1ccccc1)=NNC(=O)COc1ccccc1C | - | - | - | 0 | - | - | - | -
CCC(=O)Nc1c(S(=O)(=O)c2ccc(C)cc2)c2nc3ccccc3nc2n1C(C)c1ccccc1 (centres undefined) | 0 | 0 | 58 | 0 | 0 | 0 | 50 | 30
Cc1ccc2cc3cc(C(=O)NCCCN4CCCCCC4)oc3nc2c1 | 0 | 0 | 75 | - | 0 | 0 | 97 | 47
CCOC(=O)C1CCCN(C(=O)c2ccc(-c3ccc([N+](=O)[O-])cc3)o2)C1 (centres undefined) | 0 | 0 | 0 | 0 | 0 | 0 | - | -
N#CCOc1ccc2oc(-c3ccco3)cc(=O)c2c1 | 0 | - | - | - | 0 | - | - | -
CNC(=O)C1Cc2c(-c3ccc4c(c3)OCO4)ccnc2O1 (centres undefined) | - | 0 | 59.7 | - | - | 0 | 96.8 | 76.5
Clc1ccc(-c2cn3ccccc3n2)cc1 | 0 | 0 | 0 | 0 | 0 | 0 | - | -
CC(=O)Nc1ccc(NC(=O)C2Cc3c(-c4ccc5c(c4)OCO5)ccnc3O2)cc1 (centres undefined) | - | 0 | 33.0 | - | - | 0 | 0 | 0
NC(=O)c1ccccc1N/C=C1\CCCCC1=O | 0 | 0 | 28 | 0 | 0 | 0 | 91 | 73
CC(c1ccccc1)n1c(S(=O)(=O)O)nc2ccccc21 (centres undefined) | 0 | 0 | 0 | 0 | 0 | 0 | - | -
COC(=O)Cn1c(=NC(=O)CN2C(=O)CCC2=O)sc2cc(S(N)(=O)=O)ccc21 | 0 | 0 | 0 | - | 0 | 0 | - | -
CC1(C)CC(n2c(NCCO)nc3c(c2=O)C2(CCCC2)Cc2ccccc2-3)CCO1 (centres undefined) | 0 | 0 | 38.0 | 0 | 0 | 0 | + | 193.2
COc1ccccc1-c1nc(C#N)c(N2CCN(Cc3ccccc3)CC2)o1 | 0 | 0 | 0 | 0 | 0 | 0 | - | -
Nc1cc(Cl)ccc1C(=O)OCC(=O)NC(=O)NCc1ccccc1 | 0 | 0 | 30 | 0 | 0 | 0 | 63 | 49
Cc1ccc(N=Nc2ccc(O)c(C=NNC(=O)c3ccc(N)cc3)c2)cc1C | - | - | - | 0 | - | - | - | -
CCOc1ccc(N2C(=O)NC(=O)/C(=C\c3ccc(N4CCOCC4)cc3C)C2=O)cc1 | 0 | 0 | 0 | 0 | 0 | 0 | - | -
SMILES | Mtb UGM inh | FadD28 binding | FBA Mtb inh | Mtb hypoxia rep | Rv3671c protease | GDH-TPI counter-1 | Mtb FBA inh conf | GDH-TPI counter-2
O=C(CCC(=O)Nc1cccc([N+](=O)[O-])c1)NN=Cc1cccs1 | - | - | - | 0 | - | - | - | -
O=C(Nc1ccc2c(c1)OCO2)C1Cc2c(-c3ccc4c(c3)OCO4)ccnc2O1 (centres undefined) | - | 0 | 35.8 | - | - | 0 | 77.0 | 60.8
N#C/C(=C\c1cccc([N+](=O)[O-])c1)C(=O)NCC1CCCO1 (centres undefined) | 0 | 0 | 0 | 0 | 0 | 0 | - | -
Cn1c(=O)c(/C=C/c2ccc(F)cc2)nc2ccccc21 | - | 0 | 0 | 0 | - | 0 | - | -
Cc1cc(C)n(N=Cc2cccc([N+](=O)[O-])c2)c(=O)c1 | - | - | - | 0 | - | - | - | -
Cc1ccc(-n2nc3cc(C)c(N)cc3n2)cc1 | 0 | 0 | 0 | 0 | 0 | 0 | - | -
CC(=CC(=O)c1ccc(F)cc1)NCc1ccc2c(c1)OCO2 | - | - | - | 0 | - | - | - | -
CCOC(=O)N1CCC2(CC1)NC(=O)c1ccccc1N2 | - | 0 | 85 | - | - | 0 | 37 | 25
O=C1C=C(c2ccc(-c3ccccc3)c(F)c2)CC(c2ccc(F)cc2)C1 (centres undefined) | - | - | - | 0 | - | - | - | -
O=C(CSc1nc2ccccc2[nH]1)NN=Cc1ccco1 | - | - | - | 0 | - | - | - | -
CCCCn1c(=O)c2ccccc2c2ccccc2c1=O | 0 | 0 | 0 | 0 | 0 | 0 | - | -
CCC1(CC)C(=O)C2=C3C(CC(C(=O)OC)=CC(C(=O)OC)C31)C1C(=O)N(CC(=O)OC)C(=O)C1C2C (centres undefined) | - | - | - | 0 | - | - | - | -
COc1cc(C=NNC(=O)CSCc2ccc([N+](=O)[O-])cc2)cc(OC)c1OC | - | - | - | 0 | - | - | - | -
O=C(O)c1cc2cc(OCc3ccccc3)ccc2[nH]1 | 0 | 0 | 38.6 | 0 | 0 | 0 | 129.3 | 97.4
O=C(c1cnccn1)N(c1ccccc1)C1(C(=O)NC2CCCC2)CCCCC1 | 0 | 0 | 0 | - | 0 | 0 | - | -
Cc1ccc2nc3c(cc(C(=O)NCCN4CCOCC4)c(=N)n3CCCN3CCOCC3)c(=O)n2c1 | 0 | 0 | 78.3 | - | 0 | 0 | 61.3 | 42.3
CC(C)n1ncc2c(C(=O)NCc3cccnc3)cc(C3CC3)nc21 | - | 0 | 54 | - | - | 0 | + | +
COCc1c(C(=O)NN=Cc2ccccn2)nnn1-c1nonc1N | - | - | - | 0 | - | - | - | -
COc1ccc(C2Nc3ccccc3C(=O)N2NC(C)=O)cc1OC (centres undefined) | 0 | 0 | 36 | 0 | 0 | 0 | 36 | 26
Cc1ccc(S(=O)(=O)N2C(c3ccc(C(C)C)cc3)CC=C(C(=O)O)C2c2ccccc2)cc1 (centres undefined) | - | - | - | 0 | - | - | - | -
COc1cccc(-n2c(SCC(=O)N3CCOCC3)nnc2-c2c[nH]c3ccccc23)c1 | 0 | 0 | 0 | 0 | 0 | 0 | - | -
O=C(C=NO)NCCCNCc1ccccc1 | - | - | - | 0 | - | - | - | -
CCCCn1nc2cc(C(=O)NCc3ccco3)ccc2c1OCC | 0 | 0 | 27 | 0 | 0 | 0 | 0 | 0
Cc1cc2[nH]c(=O)c(=O)[nH]c2cc1S(=O)(=O)NCc1ccccc1 | 0 | 0 | 33 | 0 | 0 | 0 | 72 | 65
ON=C1CCCCc2sccc21 | - | - | - | 0 | - | - | - | -
CCN(CC)S(=O)(=O)c1ccc(NN=Cc2ccc(O)cc2)nc1 | - | - | - | 0 | - | - | - | -
